Among all 5,500 compounds or so, about 2,000 (36%) were called active. Roughly 18% stayed inconclusive and do not appear here. No stated cut-off is given here; in the data, active means normalized growth mostly below about 0.91 (no sharp cut-off); inconclusive means no clear call, values can overlap the other calls; inactive means mostly above about 0.92. This is one part of the list.
Test: chemical genetic growth profiling, strain panel (AID 1159580);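 further: tested at 20 µM; growth read once vehicle control cultures reached saturation at 30 °C; 1 = growth at the plate median or of vehicle wells; lower values mean less growth of the strain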
Settings: S. cerevisiae deletion strains, growth OD

Measured: normalized growth

CC(C)(CCC(C)(C)N1C(=O)c2cccc3cccc(c23)C1=O)N1C(=O)c2cccc3cccc(c23)C1=O
active: locus YAR019C, strain CDC15, hits give low values 0.0987 | locus YBL105C, strain PKC1, hits give low values 0.0855 | locus YBR135W, strain CKS1, hits give low values 0.0899 | locus YBR136W, strain MEC1, hits give low values 0.107 | locus YBR160W, strain CDC28, hits give low values 0.0904 | locus YDL017W, strain CDC7, hits give low values 0.0866 | locus YDL028C, strain MPS1, hits give low values 0.0947 | locus YDL101C, strain DUN1, hits give low values 0.628 | locus YDL108W, strain KIN28, hits give low values 0.13 | locus YDL214C, strain PRR2, hits give low values 0.0867 | locus YDR052C, strain DBF4, hits give low values 0.308 | locus YDR054C, strain cdc34, hits give low values 0.227 | locus YDR226W, strain ADK1, hits give low values 0.509 | locus YDR477W, strain SNF1, hits give low values 0.0979 | locus YER123W, strain YCK3, hits give low values 0.103 | locus YER133W, strain GLC7, hits give low values 0.0935 | locus YFL029C, strain CAK1, hits give low values 0.0982 | locus YFR003C, strain YPI1, hits give low values 0.0904 | locus YFR019W, strain FAB1, hits give low values 0.0894 | locus YGR040W, strain KSS1, hits give low values 0.1 | locus YGR052W, strain FMP48, hits give low values 0.133 | locus YGR092W, strain DBF2, hits give low values 0.098 | locus YHR030C, strain SLT2, hits give low values 0.0982 | locus YHR079C, strain IRE1, hits give low values 0.116 | locus YHR082C, strain KSP1, hits give low values 0.129 | locus YHR205W, strain SCH9, hits give low values 0.213 | locus YIL147C, strain SLN1, hits give low values 0.0853 | locus YJL095W, strain BCK1, hits give low values 0.128 | locus YJL128C, strain PBS2, hits give low values 0.472 | locus YJL157C, strain FAR1, hits give low values 0.0837 | locus YJR066W, strain TOR1 (second series), hits give low values 0.12 | locus YJR066W, strain TOR1, hits give low values 0.123 | locus YKL048C, strain ELM1, hits give low values 0.104 | locus YKL067W, strain YNK1, hits give low values 0.0909 | locus YKL101W, strain HSL1, hits give low values 0.099 | locus YKL193C, strain SDS22, hits give low values 0.0977 | locus YKL203C, strain TOR2, hits give low values 0.116 | locus YLR113W, strain HOG1, hits give low values 0.166 | locus YLR133W, strain CKI1, hits give low values 0.0889 | locus YLR403W, strain SFP1, hits give low values 0.0154 | locus YML070W, strain DAK1, hits give low values 0.0999 | locus YMR001C, strain CDC5, hits give low values 0.0878 | locus YMR205C, strain PFK2 (second series), hits give low values 0.0998 | locus YMR277W, strain FCP1, hits give low values 0.104 | locus YNL006W, strain LST8, hits give low values 0.0921 | locus YNL020C, strain ARK1, hits give low values 0.0878 | locus YNL161W, strain CBK1, hits give low values 0.0843 | locus YNL183C, strain NPR1, hits give low values 0.13 | locus YNL207W, strain RIO2, hits give low values 0.508 | locus YNL222W, strain SSU72, hits give low values 0.095 | locus YNL307C, strain MCK1 (second series), hits give low values 0.0953 | locus YOL078W, strain AVO1, hits give low values 0.093 | locus YOL136C, strain PFK27, hits give low values 0.0923 | locus YOR061W, strain CKA2, hits give low values 0.1 | locus YOR119C, strain RIO1, hits give low values 0.118 | locus YOR231W, strain MKK1, hits give low values 0.13 | locus YOR329C, strain SCD5, hits give low values 0.0829 | locus YPL031C, strain PHO85, hits give low values 0.0976 | locus YPL153C, strain RAD53, hits give low values 0.101 | locus YPL204W, strain HRR25, hits give low values 0.0987 | locus YPL209C, strain IPL1, hits give low values 0.0859 | locus YPL256C, strain CLN2, hits give low values 0.134 | locus YPR025C, strain CCL1, hits give low values 0.0843 | strain NNK1, hits give low values 0.0956 | strain TSCII, hits give low values 0.0989
inactive: locus YDL132W, strain cdc53, hits give low values 0.971 | locus YJR016C, strain ILV3, hits give low values 0.976 | locus YPR111W, strain DBF20, hits give low values 0.92

C[N+](C)(CCCCCC[N+](C)(C)CCCN1C(=O)c2cccc3cccc(c23)C1=O)CCCN1C(=O)c2cccc3cccc(c23)C1=O
inactive: locus YAL040C, strain CLN3, hits give low values 0.984 | locus YCL061C, strain MRC1 (second series), hits give low values 1 | locus YDR150W, strain NUM1, hits give low values 1 | locus YDR363W, strain ESC2, hits give low values 0.986 | locus YER002W, strain NOP16, hits give low values 1.01 | locus YGR229C, strain SMI1, hits give low values 1 | locus YMR307W, strain GAS1, hits give low values 0.981 | locus YNL128W, strain TEP1, hits give low values 0.995 | locus YNL153C, strain GIM3, hits give low values 0.955 | locus YNL175C, strain NOP13, hits give low values 1.01 | locus YNL197C, strain WHI3, hits give low values 1.01 | locus YNL224C, strain SQS1, hits give low values 1 | locus YOR083W, strain WHI5 (second series), hits give low values 1.01 | locus YPL055C, strain LGE1, hits give low values 0.963 | locus YPL241C, strain CIN2, hits give low values 0.99

Reference: PubChem BioAssay AID1159580 (chemical genetic matrix, 2015)
